Source: PubChem (ICCB-Longwood Screening Facility, Harvard Medical School)
Mtb MbtI inh = MbtI salicylate synthase inhibitors, primary screen, biochemical, fluorescence intensity. AID 493033, 2011. inhibition, % (no concentration beside the values). purified MbtI enzyme, fluorescence intensity read-out. 100,000 tested, 0.89% active; in the data active means inhibition mostly above about 56%, no sharp cut-off; inactive means mostly below about 77%
Target sequence (P9WFX0 whole entry, looked up): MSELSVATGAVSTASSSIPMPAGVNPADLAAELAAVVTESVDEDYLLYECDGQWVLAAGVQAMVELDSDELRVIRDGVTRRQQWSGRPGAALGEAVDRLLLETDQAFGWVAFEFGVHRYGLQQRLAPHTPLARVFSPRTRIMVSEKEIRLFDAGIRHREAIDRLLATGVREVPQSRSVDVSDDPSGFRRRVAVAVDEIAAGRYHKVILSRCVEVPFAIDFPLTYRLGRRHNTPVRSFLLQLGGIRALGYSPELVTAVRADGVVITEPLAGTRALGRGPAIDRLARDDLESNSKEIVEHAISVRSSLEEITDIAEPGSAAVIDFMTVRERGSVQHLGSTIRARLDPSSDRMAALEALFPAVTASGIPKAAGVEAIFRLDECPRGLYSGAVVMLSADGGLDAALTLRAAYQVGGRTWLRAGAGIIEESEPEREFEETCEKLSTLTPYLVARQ
Polio RdRp inh = poliovirus RdRp elongation inhibitors, primary screen, biochemical, fluorescence polarization, total intensity; Genome polyprotein (Poliovirus type 1 (strain Mahoney)), P03300; poliovirus polymerase elongation; active compounds read low; % elongation, % (compound at 16.7 µg/mL); 150,000 tested, 0.66% active; AID 588519, 2011; in the data active means % elongation below about 90%
AID504770 = growth inhibition of E. coli YBA685, primary screen, V. cholerae RctB inhibitors. 130,000 tested, 0.27% active. AID 504770, 2011. E. coli YBA685 rctB-dependent plasmid, OD600 growth, 3 h; active compounds read low. z-score (concentration not given with the values); in the data active means z-score below about -2, passing the limit was not always enough
Mtb MenB inh = M. tuberculosis MenB inhibitors, primary screen, biochemical, absorbance; MenB enzyme assay, absorbance read-out; inhibition, % (test concentration not listed); 100,000 tested, 0.43% active; 1,4-dihydroxy-2-naphthoyl-CoA synthase (Mycobacterium tuberculosis (strain ATCC 25618 / …; AID 540299, 2011; in the data active means inhibition above about 21%, passing the limit was not always enough
Large screens that a line does not name were inactive; ! = not active in a repeat. A selection: hits, their analogues and other compounds. The true share with any hit is near 1.5%.

Cc1ccc(CN(C)C(=O)c2ccccc2OCCOc2ccccc2)o1	none
CCOC(=O)CC1C(=O)NCCN1C1CCCCC1 (configuration not stated)	none
Cc1ccc(C)n1-c1ccsc1C(=O)O	Polio RdRp inh 48.0
O=c1[nH]ccn(-c2ccccc2)c1=O	none
O=C(NCc1ccccc1)/C(=C\c1ccccc1)NC(=O)c1ccccc1	none
CCN1CCCC1CNCc1ccccn1 (configuration not stated)	none
Cc1cc(C)nc(NNC(=S)NCc2ccc3c(c2)OCO3)n1	Mtb MbtI inh 74.5
COc1ccc(OC)c(/C=c2\sc3nnc(-c4ccccc4Cl)n3c2=O)c1	none (no result: Mtb MbtI inh)
Cc1ccc(-n2sc3ccccc3c2=O)cc1	Mtb MbtI inh 101
CC(Sc1ccccn1)C(=O)Nc1ccccc1 (configuration not stated)	Mtb MbtI inh 93.7
CCOC(=O)CC(N)c1ccccc1Cl (configuration not stated)	none (no result: Mtb MbtI inh)
CCc1nc2ccccc2c(N)c1C	Polio RdRp inh 90.0 (no result: Mtb MbtI inh)
CN(C)C(Cl)=Nc1ccccc1	none
COC(=O)C1=NNC2(c3ccc(C)cc3)C(=O)N(c3ccc(C)cc3)C(=O)C12 (configuration not stated)	Mtb MenB inh 36
CCN(CC)C(=S)Nc1ccc2oc(N(C)C)nc2c1	Polio RdRp inh 90.0 (no result: Mtb MbtI inh)
Cc1n[nH]c(C)c1SCC(=O)O	none
CSc1scc2c1C(=O)/C(=C/N(C)C)CC2	Polio RdRp inh 63
S=C(c1ccc(-c2ccccc2)o1)N1CCN(c2ccccc2)CC1	Mtb MbtI inh 92, Polio RdRp inh 68
Cc1ccc(CC(=S)N2CCOCC2)cc1	Mtb MbtI inh 69
CCN1CCCC1CNC(=O)CCCn1c(C)c2cnn(-c3ccccc3)c(=O)c2c1C (configuration not stated)	none (no result: Mtb MbtI inh, Polio RdRp inh, Mtb MenB inh)
CNC(=S)NC1=NCCS1	none
COc1ccc(C(N)=O)c(O)c1	none
O=C1C=CC(=O)C(C2=C3C(=O)N(Cc4ccccc4)CC(=O)N3CCC2)=C1	Mtb MbtI inh 100
O=C(c1ccc(CN2CCOCC2)o1)C(F)(F)F	none
Nn1c(SCc2ccccc2Cl)nnc(CCC(=O)O)c1=O	none
CC(=O)Oc1cc2c(cc1Br)C1CCC3(C)C(OC(C)=O)CCC3C1CC2 (configuration not stated)	none
Cc1ccc(S(=O)(=O)Nc2c(C#N)c3nc4ccccc4nc3n2Cc2ccccc2)cc1	Polio RdRp inh 73
CC1(C)C=C(O)C(C2(O)C(=O)c3ccccc3C2=O)C(=O)C1 (configuration not stated)	Polio RdRp inh 19.0 (no result: Mtb MbtI inh)
CC(=O)Nc1ccc(S(=O)(=O)N=S(C)(C)=O)cc1	none
COc1ccc2nc3sc(C(=O)NC4CC4)cc3cc2c1	none (no result: Mtb MbtI inh, Polio RdRp inh, Mtb MenB inh)
CC(=O)NCCCc1[nH]n(-c2ccccc2)c(=O)c1NC(=O)c1ccccc1	Polio RdRp inh 87.0
C=CCn1c(NC)nc2c1c(=O)[nH]c(=O)n2C	none
O=C1NC(=O)N(Cc2ccco2)C(=O)/C1=C\c1ccco1	none
NC(=O)C1CCN(Cc2ccccc2)CC1	none
CCc1c(C)sc(NC(=O)c2cc(-c3ccccc3)on2)c1C#N	Polio RdRp inh 83 (no result: Mtb MbtI inh)
CCCCC1C(=O)N(c2ccccc2)N(c2ccc(O)cc2)C1=O (configuration not stated)	Mtb MbtI inh 84!
CCOC(=O)c1sc(C)c2c(=O)[nH]c(-c3ccc(SC)cc3)nc12	Mtb MbtI inh 64 (no result: Polio RdRp inh, Mtb MenB inh)
c1ccc(-c2noc(-c3ccccc3)n2)cc1	none (no result: Polio RdRp inh, Mtb MenB inh)
CSc1cccc(N2C(=O)C=CC2=O)c1	AID504770 -2.15 (no result: Mtb MbtI inh, Polio RdRp inh, Mtb MenB inh)
COC(=O)c1c(-c2ccccc2)csc1N	Mtb MbtI inh 59
Oc1ccc2ccccc2c1C(c1ccccc1)N1CCCCC1 (configuration not stated)	none (no result: Mtb MbtI inh, Polio RdRp inh, Mtb MenB inh)
CC(=S)Nc1ccc2c(c1)OCO2	Mtb MbtI inh 73, Polio RdRp inh 72
O=C1c2ccccc2C(=O)N1Cn1ncc(Cl)c(Cl)c1=O	none
Cc1cc(C)cc(-n2ncc3c(=O)[nH]cnc32)c1	none
Cc1nn(CCC#N)cc1C=C(C#N)C#N	none
COCCn1c(C)cc(/C=N/n2c(Cc3cccc4ccccc34)n[nH]c2=S)c1C	Mtb MbtI inh 73.2
CN(C)c1ccc(C2=CC=CC(=C3C=CC(=[N+](C)C)C=C3)O2)cc1	Mtb MbtI inh 84.2
CCC(=O)Nc1ccc2nc(C3CC3)n(Cc3ccc(Cl)cc3)c(=O)c2c1	Mtb MenB inh 31
Cc1noc(C)c1CSc1ccccc1C(=O)NC(C)c1ccc2c(c1)OCCO2 (configuration not stated)	Mtb MbtI inh 88.7
CC(=O)OCC(=O)Nc1ccccc1	Polio RdRp inh 3.0
Oc1ccc(C(=S)N2CCCCCC2)cc1	Mtb MbtI inh 83.8
COc1ccc(CSc2nnc(SCc3cc(C)on3)s2)cc1	none
CC(C)COc1ccc(C(=S)N2CCCCC2)cc1	Mtb MbtI inh 54.1
CC(C)Cn1c(=S)[nH]c2ccccc21	none
COc1ccc(C(=O)N2CC(C)CC(C)C2)cc1 (configuration not stated)	none
CC(C)N(C(=O)Cn1c(-c2cccnc2)ccc(C#N)c1=O)C(C)C	none
CC1COc2c(N3CCN(C)CC3)c(F)cc3c(=O)c(C(=O)O)cn1c23 (configuration not stated)	AID504770 -5.15
O=C(C1CCCN1S(=O)(=O)c1ccc(Cl)cc1)N1CCc2ccccc2C1 (configuration not stated)	none (no result: Mtb MenB inh)
O=c1c2c(nc3cc(-c4ccco4)[nH]n13)CCCC2	Mtb MenB inh 33.5
Cc1ccccc1C=C1C(=O)N(C)C(=S)N(C)C1=O	Mtb MbtI inh 72
Cc1cccc(N2CCN(CC(=O)NCc3cccs3)CC2)c1C	none
COc1ccc(Cc2nn3c(Cn4cnc5ccccc54)nnc3s2)cc1	Mtb MbtI inh 99.0
CCOC(=O)/C(C#N)=C\C1=C(N2CCCC2)CC(C)(C)OC1	Mtb MbtI inh 62
O=C(NC1(O)C(=O)c2ccccc2C1=O)c1ccc(C(F)(F)F)cc1	Polio RdRp inh 9.0
CC(C)(C)OC(=O)N1CCN(C2CC(=O)N(c3ccccc3)C2=O)CC1 (configuration not stated)	none
Cc1cc(C(=O)O)no1	Mtb MenB inh 32
Nn1c(SCc2ccccc2)n[nH]c1=S	Mtb MbtI inh 70
O=C(/C=C/c1ccco1)NC(=S)NC1CCCCC1	none
CCOC(=O)c1c(-c2ccccc2)csc1NC(=O)c1cc(-c2ccc(F)cc2)on1	Polio RdRp inh 89 (no result: Mtb MbtI inh, AID504770, Mtb MenB inh)
Cc1ccc(-n2c(C)cc(/C=C3\SC(=O)NC3=O)c2C)cc1	Mtb MenB inh 39
COC(=O)CC1=C(C(=O)OC)C(c2ccccc2)NC(=O)N1 (configuration not stated)	none (no result: Mtb MbtI inh)
Clc1ccc(-c2nnsc2Cl)cc1	none (no result: Mtb MbtI inh, Polio RdRp inh, Mtb MenB inh)
NC(=O)/C=C/C(=O)Nc1ccc2c(c1)OCO2	Mtb MbtI inh 101
Cc1cccc(NC(=O)Nc2cccc(C)c2)c1	none
COc1ccc(Cl)cc1CN1CCCCC1	none (no result: Mtb MbtI inh)
CC1(C)Cc2c(C#N)c(N)sc(=S)c2CO1	none
Fc1ccccc1C=Nc1cccc2ccccc12	none
COC(=O)c1c(-c2ccccc2)csc1NC(=O)CCN1CCC(C)CC1	none (no result: Mtb MbtI inh, Polio RdRp inh, Mtb MenB inh)
